Compounds without any hit were thinned out: in the full panel of roughly 83,000, 20% have a hit.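 How to read the values: 0–100, growth inhibition (40 = 60% inhibited); 0, no net growth; -100 to 0, cell death (-40 = 40% of starting cells died; -100 = all dead).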 A number with no mark means an inactive call. The source made the active and inactive calls. How the source made its calls: active means growth percent below 10; inactive means the rest.
Key:
Assay in all cases: NCI-60 one-dose screen, 48 h (100 = growth as untreated, 0 = no growth, -100 = all killed)
Details in all cases: 10 µM unless noted
NCI-H23 lung = system: NCI-H23 lung
NCI-H226 lung = system: NCI-H226 lung
NCI-H322M lung = system: NCI-H322M lung
HOP-62 NSCLC = system: HOP-62 NSCLC
NCI-H460 lung = system: NCI-H460 lung
HOP-92 NSCLC = system: HOP-92 NSCLC
NCI-H522 lung = system: NCI-H522 lung
A549/ATCC NSCLC = system: A549/ATCC NSCLC
786-0 renal = system: 786-0 renal
COLO 205 colon = system: COLO 205 colon
DU-145 prostate = system: DU-145 prostate
MALME-3M melanoma = system: MALME-3M melanoma
MDA-MB-231 breast = system: MDA-MB-231 breast
RXF 393 renal = system: RXF 393 renal
SF-268 CNS = system: SF-268 CNS
SF-295 CNS = system: SF-295 CNS
SF-539 CNS = system: SF-539 CNS
UACC-257 melanoma = system: UACC-257 melanoma
M14 melanoma = system: M14 melanoma

| Compound | growth (NCI-H23 lung) [%] | growth (NCI-H226 lung) | growth (NCI-H322M lung) [%] | growth (HOP-62 NSCLC) | growth (NCI-H460 lung) | growth (HOP-92 NSCLC) [%] | growth (NCI-H522 lung) | growth (A549/ATCC NSCLC) [%] | growth (786-0 renal) | growth (COLO 205 colon) | growth (DU-145 prostate) [%] | growth (MALME-3M melanoma) | growth (MDA-MB-231 breast) | growth (RXF 393 renal) | growth (SF-268 CNS) [%] | growth (SF-295 CNS) | growth (SF-539 CNS) | growth (UACC-257 melanoma) [%] | growth (M14 melanoma) |
| --- | --- | --- | --- | --- | --- | --- | --- | --- | --- | --- | --- | --- | --- | --- | --- | --- | --- | --- | --- |
| Clc1ccc2c(NCCCCNc3nc(N4CCOCC4)nc4ccccc34)ccnc2c1 | 59.7 | -43.4% (active) | 26.4 | -9.83% (active) | 4.54% (active) | 71.8 | -25.6% (active) | 14.6 | -54.1% (active) | -46.9% (active) | 38.4 | -58.7% (active) | -58.3% (active) | 86.3% | 43 | -5.21% (active) | -84.5% (active) | 84.9 | -66.2% (active) |
| COc1ccc(CN2c3ccccc3Oc3ccccc32)cc1F | 71.8 | 101% | 91.5 | 52.1% | 47.6% | 66.6 | -13.2% (active) | 43.7 | 79.2% | 41.7% | 95.9 | 59.2% | 53.1% | 84.5% | 84.7 | 33% | 64.7% | 58.9 | 33.6% |
| COc1ccc(CN2c3ccccc3Sc3ccccc32)c(C(F)(F)F)c1 | 43.9 | 57.7% | 49.1 | 41% | 9.92% (active) | 39.4 | -46.3% (active) | 33.2 | 41.9% | -29.1% (active) | 21 | 92.7% | 40.6% | -9.74% (active) | 56.4 | 2.22% (active) | -12.4% (active) | 53.9 | 7.59% (active) |

Source: PubChem BioAssay (NCI)
